PubChem BioAssay AID1159580 (chemical genetic matrix, 2015)
The whole screen tested about 5,500 compounds, of which about 2,000 (36%) were called active. Not shown: some 18% with an inconclusive outcome. No stated cut-off is given here; in the data, active means normalized growth mostly below about 0.91 (no sharp cut-off); inconclusive means no clear call, values can overlap the other calls; inactive means mostly above about 0.92. This is one part of the list.

Experiment: chemical genetic growth profiling, strain panel (AID 1159580);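 further: tested at 20 µM; growth read once vehicle control cultures reached saturation at 30 °C; 1 = growth at the plate median or of vehicle wells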
Conditions: S. cerevisiae deletion strains, growth OD

Measured: normalized growth

COC(=O)c1c(C)cc(O)cc1O
inactive: locus YAL021C, strain ccr4, stronger effect = lower value 1.02 | locus YAL026C, strain drs2, stronger effect = lower value 1 | locus YAL030W, strain snc1, stronger effect = lower value 1 | locus YBL061C, strain skt5, stronger effect = lower value 1.02 | locus YBR009C, strain hhf1, stronger effect = lower value 1 | locus YBR023C, strain chs3, stronger effect = lower value 1.01 | locus YBR171W, strain sec66, stronger effect = lower value 1 | locus YBR231C, strain swc5, stronger effect = lower value 1.01 | locus YBR279W, strain paf1, stronger effect = lower value 1.02 | locus YCL011C, strain gbp2, stronger effect = lower value 1.01 | locus YCL016C, strain dcc1, stronger effect = lower value 1.01 | locus YCL061C, strain MRC1, stronger effect = lower value 1.01 | locus YCL069W, strain vba3, stronger effect = lower value 0.999 | locus YCR088W, strain abp1, stronger effect = lower value 0.994 | locus YDL005C, strain med2, stronger effect = lower value 1.01 | locus YDL040C, strain nat1, stronger effect = lower value 1 | locus YDR001C, strain nth1, stronger effect = lower value 0.998 | locus YDR069C, strain doa4, stronger effect = lower value 1.01 | locus YDR137W, strain rgp1, stronger effect = lower value 1 | locus YDR159W, strain sac3, stronger effect = lower value 1.02 | locus YDR195W, strain ref2 1.05 | locus YDR297W, strain sur2, stronger effect = lower value 1.01 | locus YDR334W, strain swr1, stronger effect = lower value 1.01 | locus YDR335W, strain msn5, stronger effect = lower value 1.01 | locus YDR392W, strain spt3, stronger effect = lower value 0.978 | locus YEL003W, strain gim4, stronger effect = lower value 1.01 | locus YEL037C, strain rad23, stronger effect = lower value 1.01 | locus YEL061C, strain CIN8 (second series), stronger effect = lower value 1.01 | locus YER015W, strain faa2, stronger effect = lower value 1 | locus YER016W, strain bim1, stronger effect = lower value 1.01 | locus YER111C, strain swi4, stronger effect = lower value 1.03 | locus YER155C, strain BEM2 (second series), stronger effect = lower value 0.995 | locus YFR010W, strain ubp6, stronger effect = lower value 1.02 | locus YGL167C, strain pmr1, stronger effect = lower value 1.01 | locus YGL173C, strain kem1, stronger effect = lower value 1.02 | locus YGL227W, strain vid30, stronger effect = lower value 1 | locus YGL240W, strain doc1, stronger effect = lower value 1 | locus YGL253W, strain hxk2, stronger effect = lower value 1.01 | locus YHR013C, strain ard1, stronger effect = lower value 1.03 | locus YHR027C, strain rpn1, stronger effect = lower value 1.02 | locus YHR030C, strain SLT2, stronger effect = lower value 0.994 | locus YHR079C, strain IRE1, stronger effect = lower value 0.996 | locus YHR142W, strain chs7, stronger effect = lower value 1 | locus YJL092W, strain hpr5, stronger effect = lower value 0.998 | locus YJL095W, strain BCK1 (second series), stronger effect = lower value 1 | locus YJL095W, strain BCK1, stronger effect = lower value 0.984 | locus YJL115W, strain asf1, stronger effect = lower value 1.01 | locus YJL129C, strain trk1, stronger effect = lower value 1 | locus YJL154C, strain vps35, stronger effect = lower value 1.01 | locus YJL164C, strain tpk1, stronger effect = lower value 1.01 | locus YJL166W, strain qcr8, stronger effect = lower value 0.998 | locus YJL187C, strain SWE1, stronger effect = lower value 1.01 | locus YJR066W, strain TOR1, stronger effect = lower value 0.948 | locus YKL160W, strain elf1, stronger effect = lower value 1 | locus YKR026C, strain gcn3, stronger effect = lower value 1 | locus YKR091W, strain srl3, stronger effect = lower value 1.01 | locus YLL001W, strain dnm1, stronger effect = lower value 1.02 | locus YLL026W, stronger effect = lower value 0.996 | locus YLL041C, strain sdh2, stronger effect = lower value 1.01 | locus YLR027C, strain aat2, stronger effect = lower value 1.01 | locus YLR113W, strain HOG1, stronger effect = lower value 1.03 | locus YLR221C, strain rsa3, stronger effect = lower value 0.999 | locus YLR258W, strain gsy2, stronger effect = lower value 1.01 | locus YLR262C, strain YPT6 (second series), stronger effect = lower value 0.985 | locus YLR320W, strain mms22, stronger effect = lower value 1.01 | locus YLR342W, strain FKS1, stronger effect = lower value 1.01 | locus YLR357W, strain rsc2, stronger effect = lower value 1.03 | locus YLR370C, strain arc18, stronger effect = lower value 0.992 | locus YLR384C, strain iki3, stronger effect = lower value 1.01 | locus YML120C, strain ndi1, stronger effect = lower value 0.993 | locus YMR058W, strain fet3, stronger effect = lower value 1.01 | locus YMR125W, strain sto1, stronger effect = lower value 1.02 | locus YMR129W, stronger effect = lower value 1.01 | locus YMR205C, strain PFK2, stronger effect = lower value 1.01 | locus YMR231W, strain pep5, stronger effect = lower value 1.01 | locus YNL071W, strain lat1, stronger effect = lower value 0.987 | locus YNL183C, strain NPR1, stronger effect = lower value 0.917 | locus YNL209W, strain ssb2, stronger effect = lower value 1.01 | locus YNL248C, strain rpa49, stronger effect = lower value 1.01 | locus YNL322C, strain KRE1 (second series), stronger effect = lower value 1 | locus YNR049C, strain mso1, stronger effect = lower value 1 | locus YOR001W, strain rrp6, stronger effect = lower value 1 | locus YOR070C, strain gyp1, stronger effect = lower value 1 | locus YOR080W, strain dia2, stronger effect = lower value 1.01 | locus YOR083W, strain WHI5, stronger effect = lower value 1.01 | locus YOR106W, strain vam3, stronger effect = lower value 0.999 | locus YOR231W, strain MKK1, stronger effect = lower value 0.987 | locus YOR265W, strain rbl2, stronger effect = lower value 0.999 | locus YOR270C, strain vph1, stronger effect = lower value 0.961 | locus YOR290C, strain snf2, stronger effect = lower value 1.01 | locus YPL051W, strain arl3, stronger effect = lower value 1 | locus YPL078C, strain atp4, stronger effect = lower value 0.999 | locus YPL106C, strain sse1, stronger effect = lower value 0.982 | locus YPL240C, strain hsp82, stronger effect = lower value 0.996 | locus YPL256C, strain CLN2, stronger effect = lower value 1.01
